About 83,000 compounds went through this panel and 20% of them were active in at least one assay; those are over-represented in the sample as a whole.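 Growth was measured after 48 h exposure to one concentration of compound in 96-well plates. Values under 10 count as active.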 Values without a mark were called inactive. Activity calls are given as the source filed them.
Key:
Test in all cases: NCI-60 one-dose screen, 48 h (100 = growth as untreated, 0 = no growth, -100 = all killed)
Details in all cases: 10 µM unless noted
[1] = test system: NCI-H23 lung
[2] = test system: NCI-H226 lung
[3] = test system: NCI-H322M lung
[4] = test system: HOP-62 NSCLC
[5] = test system: NCI-H460 lung
[6] = test system: HOP-92 NSCLC
[7] = test system: NCI-H522 lung
[8] = test system: A549/ATCC NSCLC
[9] = test system: 786-0 renal
[10] = test system: DU-145 prostate
[11] = test system: K-562 leukemia
[12] = test system: MALME-3M melanoma
[13] = test system: MDA-MB-231 breast
[14] = test system: RXF 393 renal
[15] = test system: SF-268 CNS
[16] = test system: SF-295 CNS
[17] = test system: SF-539 CNS
[18] = test system: UACC-257 melanoma
[19] = test system: M14 melanoma

Structure (SMILES) | growth [1] | growth [2] | growth [3] | growth [4] | growth [5] | growth [6] | growth [7] | growth [8] | growth [9] | growth [10] | growth [11] | growth [12] | growth [13] | growth [14] | growth [15] | growth [16] | growth [17] | growth [18] | growth [19]
CCNCCNc1cc(-c2ccc(C(=O)OC)cc2)c(C#N)c2nc3ccccc3n12 | 66.6% | 87.8% | 43.7% | 68.4% | 4.26% (active) | 71% | 32.3% | 11.9% | 44.2% | 38.1% | 2.65% (active) | 88.5% | 0.164% (active) | 16% | 30.8% | -62.1% (active) | -80.1% (active) | 53.1% | 31.5%
Cc1cnc(Nc2ccc(OCCN3CCCC3)cc2)nc1NCc1ccco1 | 70.9% | 45.8% | 81.9% | 60.4% | 72.8% | 54.8% | 70.1% | 76.3% | 60.7% | 83.8% | 12.9% | 105% | 55.6% | 48% | 68.5% | 84% | 68.7% | 96% | 96.3%
CC(C)OC(=O)OCOP(=O)(OCOC(=O)OC(C)C)C1CCCN(O)C1=O (stereo unspecified) | 69.6% | 56.1% | 32.8% | 13.3% | 17% | 41.7% | -6.81% (active) | 22.1% | 17.6% | 52.5% | 30.3% | 41.1% | 21.8% | 8.56% (active) | 26.5% | 62.8% | 75.5% | 55.2% | 44.4%
COc1ccc(/C=C(\C#N)n2nnc3ccccc32)cc1 | 15.1% | 1.15% (active) | 25.8% | 26.2% | 2.42% (active) | 24.7% | 21.2% | 19.5% | 7.4% (active) | -5.07% (active) | 15% | 44.1% | -14.5% (active) | -39.3% (active) | 21.3% | -3.98% (active) | -46.4% (active) | 77.5% | -11% (active)
C=CC(=O)Nc1cccc(C)c1Nc1cc(-c2cccnc2Cc2c(C)c(OC)cc(OC)c2C)ncn1 | 54.4% | 46.1% | 50.7% | -38% (active) | 4.5% (active) | 22.8% | -17.4% (active) | 8.38% (active) | 16% | 11.4% | -11.1% (active) | 66.1% | 21.4% | -0.169% (active) | 6.81% (active) | 43% | 3.02% (active) | 21.4% | 53.4%
COc1ccc(/C(C)=N/NS(=O)(=O)c2ccc(C)cc2)cc1OC | 105% | 106% | 120% | 117% | 97.8% | 69% | 117% | 102% | 102% | 118% | 111% | 121% | 113% | 115% | 106% | 98.9% | 103% | 104% | 117%
COC(=O)c1ccc(CSc2nnc(-c3ccncc3)o2)cc1 | 105% | 102% | 93.4% | 92.4% | 108% | 108% | 86.3% | 99.9% | 100% | 114% | 93.9% | 103% | 106% | 122% | 101% | 109% | 98.7% | 99% | 102%
Cc1nn(Cc2ccccc2)cc1C(=O)Nc1sc2c(c1C(N)=O)CCC(=O)C2 | 12.6% | 71.9% | 96.2% | 84.6% | 86% | 31.2% | -3.17% (active) | 84.7% | 70.1% | 67.6% | 10.5% | 27.6% | 25% | 31.4% | 20.5% | 79.7% | 9.16% (active) | 70.7% | 16.7%
CC(C)(C)CC(C)(C)Nc1c(-c2ccc(-c3ccccc3)cc2)nc2cnccn12 | 91.5% | 87.4% | 81.5% | 79.9% | 80% | 93.3% | 37.5% | 56.4% | 80.6% | 94.9% | 62.7% | 108% | 90.6% | 94.4% | 81.5% | 97.6% | 90.5% | 83.3% | 89.2%
O=C1Nc2ccccc2SC1c1ccccc1Cl (stereo unspecified) | 102% | 104% | 95.6% | 96.3% | 116% | 69.2% | 103% | 90% | 97.5% | 108% | 41.2% | 81.9% | 98.9% | – | 87.8% | 58.2% | 109% | 100% | 93.7%
C[C@H]1[C@H]2C3=CC[C@@H]4[C@@]5(C)C/C(=C/c6ccncc6)C(=O)C(C)(C)[C@@H]5CC[C@@]4(C)[C@]3(C)CC[C@@]2(C(=O)N2CCN(C)CC2)CC[C@@H]1C | 93.2% | 85.5% | 78.2% | 74.7% | 68.3% | 42.8% | 70% | 63.9% | 81.4% | 89.3% | 40.2% | 102% | 81.4% | 83.8% | 82.4% | 87.7% | 83.2% | 83.6% | 65.7%
O=C(CC1Sc2ccccc2NC1=O)NNc1ccc(F)cc1 (stereo unspecified) | 95.3% | 84.4% | 86.8% | 57.1% | 93.1% | 71.4% | 71.1% | 92.5% | 78.1% | 98% | 13.6% | 112% | 84.9% | – | 72.1% | 31% | 94.8% | 92.4% | 31.3%
Nc1ccc(CCCCc2ccccc2)c(Cl)c1 | 101% | 96.8% | 85% | 105% | 102% | 53.1% | 71.1% | 81.2% | 88.9% | 103% | 90.1% | 106% | 91.2% | 90.3% | 83% | 104% | 91.2% | 89% | 103%
C(=C\c1nc2ccccc2[nH]1)/c1nc2ccccc2[nH]1 | 96.5% | 92.6% | 98.6% | 110% | 103% | 95% | 98% | 99.1% | 113% | 107% | 90% | – | 90.4% | 122% | 110% | 100% | 104% | 86.6% | 100%
O=C(CCCCCCCn1cc(-c2cccnc2)nn1)Nc1ccccc1-c1ccccc1 | 63.6% | 55.4% | 65.3% | 61.1% | 29.3% | 96.5% | 27.5% | 36.9% | 53.4% | 37.2% | 23.7% | – | 59.6% | 80.4% | 63.8% | -15.9% (active) | -7.88% (active) | 65.6% | 17.3%

— PubChem BioAssay (NCI)
